Source: PubChem BioAssay
A selection: hits, their analogues and other compounds. The true share with any hit is near 3.5%.
GPR151 activ: activators of human GPR151; activation, % at 11.2 µM; Q8TDV0; 1% of 650,000 active; PathHunter beta-arrestin GPR151 cells, luminescence; AID 1508602; in the data active = activation above about 4.9%;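 also: 0% = median of compound wells and 100% = cells with positive control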
MITF primary: blocks human microphthalmia-associated transcription factor | O75030 | AlphaScreen MITF homodimerization, bead proximity signal | inhibition, % at 2.6 µM | 0.91% of 650,000 active; in the data active = inhibition above about 50%;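 also: 0% = vehicle wells with protein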
FBW7 act: activators of human E3 ligase FBW7; AlphaScreen FBW7–phospho-cyclin E peptide binding, activator screen; 0.13% of 650,000 active; normalized activity (activation), % at 26.1 µM; in the data active = normalized activity above about 1.9%;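 also: purified mutant Fbw7 with reduced substrate affinity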
Target sequence (Q969H0 whole entry, looked up): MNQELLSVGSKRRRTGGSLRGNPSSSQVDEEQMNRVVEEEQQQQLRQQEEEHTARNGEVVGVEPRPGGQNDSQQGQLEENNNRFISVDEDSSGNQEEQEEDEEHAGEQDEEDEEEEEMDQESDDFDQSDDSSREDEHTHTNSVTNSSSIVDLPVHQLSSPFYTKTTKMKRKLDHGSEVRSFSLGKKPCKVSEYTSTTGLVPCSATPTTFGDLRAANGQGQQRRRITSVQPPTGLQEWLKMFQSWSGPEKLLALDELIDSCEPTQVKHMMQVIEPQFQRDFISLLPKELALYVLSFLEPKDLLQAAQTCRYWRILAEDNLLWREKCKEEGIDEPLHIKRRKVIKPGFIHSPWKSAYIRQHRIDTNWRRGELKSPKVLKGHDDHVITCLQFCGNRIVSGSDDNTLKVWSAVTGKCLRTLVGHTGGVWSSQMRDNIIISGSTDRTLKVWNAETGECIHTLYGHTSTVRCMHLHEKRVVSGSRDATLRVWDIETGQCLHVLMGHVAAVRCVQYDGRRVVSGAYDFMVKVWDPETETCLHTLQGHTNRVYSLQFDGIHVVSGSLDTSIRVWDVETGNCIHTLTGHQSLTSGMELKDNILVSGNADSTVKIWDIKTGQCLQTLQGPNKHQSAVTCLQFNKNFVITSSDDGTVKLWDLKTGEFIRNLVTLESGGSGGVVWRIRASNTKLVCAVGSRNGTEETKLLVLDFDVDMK
TEAD-YAP inh: TEAD-YAP interaction inhibition | AID 1259422 | 1.4% of 640,000 active | inhibition, % at 9.12 µM | HEK-TIYL cells, TEAD-Gal4/YAP UAS-luciferase luminescence; in the data active = inhibition above about 32%;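 also: 0% = median of test compound wells and 100% = reference inhibitor wells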
MITF inh conf: confirmation of human MITF inhibitors; shares compounds with MITF primary; AlphaScreen MITF homodimerization, biotin/His-MITF beads; inhibition, % at 2.6 µM; 16% of 4,700 active; AID 1259372;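 active = inhibition above a cutoff derived from the DMSO control wells, cut at about 28% in these data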;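 also: 0% = MITF dimer wells with DMSO only; inhibitors lower the bead chemiluminescence by keeping MITF from dimerizing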
AS interf ctr: AlphaScreen optical interference, counter-screen. shares compounds with MITF primary. 7.6% of 4,700 active. LysRS AlphaScreen counterscreen, signal interference, triplicate. inhibition, % at 2.6 µM;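 active = inhibition above a cutoff derived from the DMSO control wells, cut at about 30% in these data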
* marks the source's active call; other numbers are inactive results; x = not tested or not shown.

SMILES	GPR151 activ	MITF primary	FBW7 act	TEAD-YAP inh	MITF inh conf	AS interf ctr
O=C(Nc1ccccn1)c1ccc(S(=O)(=O)N2CCc3ccccc3C2)cc1	2.5	3.2	0.1	2.5	x	x
Cc1sc2ncnc(N(C)CCc3ccccn3)c2c1C	0.1	73.0*	-0.2	1.9	4.3	1.7
Cc1ccc(-c2ccccc2)n1-c1ccc(C(=O)O)cc1	-1.5	0.0	-0.2	-9.4	x	x
CCOc1ccc(CN2CCN(C(=O)c3cccc(F)c3)CC2)cc1	0.6	54.6*	-0.2	18.7	10.6	19.2
O=C(c1cc(=O)c2ccccc2o1)N1CCCC1	1.0	0.9	0.4	16.3	x	x
COc1cccc(C(=O)N2CCN(Cc3c[nH]c4ccccc34)CC2)c1	-1.2	72.9*	-0.1	9.0	-14.0	-2.4
Oc1ccc(Cl)c2cccnc12	-0.5	18.3	0.0	3.6	x	x
O=[N+]([O-])c1cccc(CN2CCN(C3CCCC3)CC2)c1	0.1	76.3*	0.2	2.5	17.7	13.4
CCC(C)(C)c1ccc(OCCN2CCNCC2)cc1	0.0	72.2*	-0.2	6.5	-16.8	-7.3
Cc1cc2nc3s/c(=C/c4cn(C)c5ccccc45)c(=O)n3c2cc1C	-1.3	-2.8	-0.1	-0.9	x	x
COc1cccc(C(=O)Nc2ccc(O)c(-c3nc4cc(C)c(C)cc4o3)c2)c1	-0.2	4.1	-0.6	-0.1	x	x
COc1ccc2oc(=O)c(C(=O)Oc3ccc(F)cc3)cc2c1	-0.4	5.6	0.0	-1.4	x	x
CCOc1ccc(CN(CCc2ccc3c(c2)OCO3)Cc2cccnc2)cc1	0.7	59.7*	-0.2	3.6	-3.6	-4.3
CN1CCN(CCOCCOc2c(Cl)cc(Cl)cc2Cl)CC1	-0.6	44.1	0.0	9.5	x	x
CCOC(=O)c1c(NC(=O)CC)sc2c1CCC/C2=N/OC(C)=O	-0.1	1.3	0.0	-3.4	x	x
CCCNC(=O)c1ccnc(N2CCCC(C(=O)N(CC)CC)C2)c1 (centres undefined)	-0.6	23.0	0.4	5.4	x	x
CCn1c(SCC(=O)Nc2ccc(OC)cc2)nnc1-c1cccs1	0.8	5.3	0.2	10.0	x	x
CN(CC(=O)Nc1cccc(F)c1)CC(=O)Nc1ccccc1Oc1ccccc1	3.7	70.5*	-0.1	-4.4	-10.4	9.4
CCCc1nc(SCC(=O)NC(C)(C)C)c2ccccc2n1	-1.0	52.9*	0.1	-10.9	6.6	14.6
Cc1cc(Cl)c(OCCCN2CCN(C)CC2)c(Br)c1	-0.3	65.1*	0.1	-6.2	-4.4	-5.8
CCOC(=O)c1c(NC(=O)c2ccccc2)sc(C(C)=O)c1C	4.8	8.2	0.0	-2.6	x	x
Cc1cccc(CCNC(=O)CN(C)S(=O)(=O)c2cnc[nH]2)c1	0.4	75.5*	0.0	-1.1	9.9	19.8
CC(C(O)c1ccccc1)N(C)CC(=O)Nc1c2c(nc3ccccc13)N(C)CC2 (centres undefined)	-0.3	66.6*	0.1	-1.3	13.0	26.6
COC(=O)c1cc(NC(=O)CCS(=O)(=O)c2ccc(OC)cc2)cc(C(=O)OC)c1	0.9	4.9	0.0	3.7	x	x
O=C(Oc1cccc2cccnc12)c1ccc(F)cc1	0.6	13.8	0.5	-5.0	x	x
SMILES	GPR151 activ	MITF primary	FBW7 act	TEAD-YAP inh	MITF inh conf	AS interf ctr
CCN(CC)S(=O)(=O)c1ccc(C(=O)OCC(=O)c2ccc(F)cc2)cc1	0.3	4.7	0.1	9.6	x	x
O=C(CN1CCCC1)Nc1ccccc1	3.5	11.1	0.6	-14.3	x	x
CCOC(=O)C1CCN(C(=O)C2CCN(Cc3ccc(OCC)cc3)CC2)CC1	-0.1	52.9*	-0.2	13.7	10.7	10.9
CCOC(=O)C1CCN(C(=O)C2CCN(Cc3cccc(OC)c3)CC2)CC1	1.1	52.1*	-0.1	10.4	6.2	6.5
Cc1cccn2c(=O)c(/C=C3\SC(=S)N(C)C3=O)c(Oc3ccccc3F)nc12	-0.1	-0.7	0.0	-4.1	x	x
CCCN(CCC)S(=O)(=O)c1ccc(C(=O)Nc2sc3c(c2C(N)=O)CCN(CC)C3)cc1	1.0	70.7*	0.0	0.4	-1.7	-3.8
CCc1ccc(CN2CCN(Cc3cccnc3)CC2)cc1	-0.4	76.6*	0.0	-0.9	1.6	-1.4
